# For some assays here: Entries with a potency or affinity are not part of this list.
# Tests used:
# Design in all cases: scale not given: direction of the effect not stated beside the values
# [1] = molecular target: Protein translocase subunit SecA (Escherichia coli (strain K12)) (UniProt P10408); experiment: Assay to Identify E. coli SecA ATPase Inhibitors; format: functional; conditions: 30 µM
# [2] = molecular target: T1, Ubiquitin-activating enzyme e1, putative (Leishmania donovani (strain BPK282A1)) (UniProt E9BSI1); experiment: Leishmania donovani Ubiquitin Activating Enzyme (LdE1); format: functional; conditions: 30 µM
# T1 sequence (whole entry): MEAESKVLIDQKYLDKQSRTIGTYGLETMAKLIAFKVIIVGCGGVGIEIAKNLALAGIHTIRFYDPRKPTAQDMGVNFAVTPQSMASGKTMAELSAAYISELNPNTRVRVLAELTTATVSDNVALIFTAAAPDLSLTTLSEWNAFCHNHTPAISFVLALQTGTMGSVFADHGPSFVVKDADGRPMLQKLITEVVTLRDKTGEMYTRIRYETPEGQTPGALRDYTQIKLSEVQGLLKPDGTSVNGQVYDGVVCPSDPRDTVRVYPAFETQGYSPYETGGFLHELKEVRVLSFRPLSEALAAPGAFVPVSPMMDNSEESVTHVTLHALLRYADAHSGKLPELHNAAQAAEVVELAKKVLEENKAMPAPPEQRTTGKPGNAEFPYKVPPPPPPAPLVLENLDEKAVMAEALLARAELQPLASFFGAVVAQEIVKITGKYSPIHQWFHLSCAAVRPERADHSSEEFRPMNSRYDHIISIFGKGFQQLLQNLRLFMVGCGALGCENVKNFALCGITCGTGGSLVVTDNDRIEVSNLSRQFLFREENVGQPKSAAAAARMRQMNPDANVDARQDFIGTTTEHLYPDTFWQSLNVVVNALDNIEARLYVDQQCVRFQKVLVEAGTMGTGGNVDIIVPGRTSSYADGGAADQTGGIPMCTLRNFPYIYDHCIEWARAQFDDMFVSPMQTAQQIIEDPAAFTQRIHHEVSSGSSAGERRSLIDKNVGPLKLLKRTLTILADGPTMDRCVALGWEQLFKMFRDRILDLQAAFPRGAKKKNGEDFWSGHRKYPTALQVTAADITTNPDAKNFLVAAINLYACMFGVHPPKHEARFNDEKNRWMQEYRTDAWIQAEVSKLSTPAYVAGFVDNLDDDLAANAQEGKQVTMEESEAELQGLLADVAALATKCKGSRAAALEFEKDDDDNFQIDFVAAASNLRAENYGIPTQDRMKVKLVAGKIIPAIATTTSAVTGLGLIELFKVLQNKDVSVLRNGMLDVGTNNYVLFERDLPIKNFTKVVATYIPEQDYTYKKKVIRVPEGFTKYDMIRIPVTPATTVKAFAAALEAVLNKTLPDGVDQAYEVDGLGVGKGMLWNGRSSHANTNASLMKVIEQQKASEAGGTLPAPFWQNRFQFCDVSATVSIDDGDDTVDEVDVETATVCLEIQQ
# [3] = molecular target: AMP-activated protein kinase, AMPK (Homo sapiens) (UniProt P54646+O43741+P54619+Q9UGJ0+Q9Y478+Q13131+Q9UGI9); experiment: AMP-dependent Kinase enzyme assay. An in vitro enzyme assay that detects ADP turnover that is directly proportional to AMPK activity. This uses naive AMPK that is activated during the assay with MK-8722; format: functional; conditions: 30 µM
# [4] = molecular target: Sialic acid-binding Ig-like lectin 9 (Homo sapiens) (UniProt Q9Y336); experiment: Hs-Siglec9 ALPHAscreen SOP 20170721; conditions: 10 µM
# Sialic acid-binding Ig-like lectin 9 (Homo sapiens), sequence (Q9Y336 whole entry): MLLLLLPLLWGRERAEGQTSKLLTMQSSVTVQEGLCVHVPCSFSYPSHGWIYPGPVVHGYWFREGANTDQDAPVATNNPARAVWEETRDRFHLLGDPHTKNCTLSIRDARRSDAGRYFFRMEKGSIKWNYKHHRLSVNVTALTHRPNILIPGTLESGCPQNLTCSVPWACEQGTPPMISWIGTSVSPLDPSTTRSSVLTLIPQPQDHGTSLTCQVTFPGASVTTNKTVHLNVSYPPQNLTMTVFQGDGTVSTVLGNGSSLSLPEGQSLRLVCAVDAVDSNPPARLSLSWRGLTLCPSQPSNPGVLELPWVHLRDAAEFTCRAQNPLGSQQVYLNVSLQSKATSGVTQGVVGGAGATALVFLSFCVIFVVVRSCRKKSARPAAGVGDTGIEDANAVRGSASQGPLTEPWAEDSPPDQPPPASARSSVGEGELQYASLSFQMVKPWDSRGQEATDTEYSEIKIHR
# [5] = test system: Trypanosoma cruzi; experiment: Trypanosoma cruzi phosphomannomutase and mannose-1-phosphate guanylyltransferase assay; format: functional; conditions: 10 µM
# [6] = molecular target: T2, Arginase-2, mitochondrial (Homo sapiens) (UniProt P78540); experiment: in vitro enzyme assay to detect the production of urea directly proportional to the activity of Arginase II; format: functional; conditions: 33.3 µM; also: in the data most compounds retested in dose-response had high values
# T2 sequence (whole entry): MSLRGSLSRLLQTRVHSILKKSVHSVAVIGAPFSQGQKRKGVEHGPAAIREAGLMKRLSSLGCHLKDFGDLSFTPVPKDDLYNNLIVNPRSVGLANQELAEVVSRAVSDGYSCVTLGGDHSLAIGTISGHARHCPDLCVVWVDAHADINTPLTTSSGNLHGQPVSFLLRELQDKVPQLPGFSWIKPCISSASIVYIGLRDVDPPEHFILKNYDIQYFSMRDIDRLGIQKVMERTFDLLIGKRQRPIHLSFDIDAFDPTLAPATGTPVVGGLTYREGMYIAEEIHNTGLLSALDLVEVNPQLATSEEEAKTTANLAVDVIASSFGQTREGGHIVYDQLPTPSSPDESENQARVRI
# [7] = molecular target: T3, Proteasome subunit beta (Trypanosoma cruzi) (UniProt O96673); experiment: Trypanosoma cruzi proteasome chymotrypsin-like activity (TcProtChymo) assay.; also: in the data most compounds retested in dose-response had high values; format: functional; conditions: 9.37 µM
# T3 sequence (whole entry): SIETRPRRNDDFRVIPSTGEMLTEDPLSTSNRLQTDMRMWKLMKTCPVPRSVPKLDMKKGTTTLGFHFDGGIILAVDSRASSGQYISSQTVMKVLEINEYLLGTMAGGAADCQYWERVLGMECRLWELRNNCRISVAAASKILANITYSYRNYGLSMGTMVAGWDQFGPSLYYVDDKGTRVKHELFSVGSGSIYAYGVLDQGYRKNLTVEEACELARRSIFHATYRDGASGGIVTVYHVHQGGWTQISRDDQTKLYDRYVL
# [8] = species: Homo sapiens; experiment: To identify inhibition of the IFN signalling (Jak-Stat) pathway via expression of an eGFP reporter gene under the control of an IFN-stimulated response element (ISRE) containing MxA promoter.; format: functional; conditions: 30 µM
# [9] = molecular target: T4, Tyrosyl-tRNA synthetase, putative (Trypanosoma cruzi (strain CL Brener)) (UniProt Q4DSP6); experiment: Trypanosoma cruzi tyrosyl tRNA synthetase (TcYRS) _High Tyrosine SOP; format: functional; conditions: 30 µM; also: in the data most compounds retested in dose-response had high values
# T4 sequence (whole entry): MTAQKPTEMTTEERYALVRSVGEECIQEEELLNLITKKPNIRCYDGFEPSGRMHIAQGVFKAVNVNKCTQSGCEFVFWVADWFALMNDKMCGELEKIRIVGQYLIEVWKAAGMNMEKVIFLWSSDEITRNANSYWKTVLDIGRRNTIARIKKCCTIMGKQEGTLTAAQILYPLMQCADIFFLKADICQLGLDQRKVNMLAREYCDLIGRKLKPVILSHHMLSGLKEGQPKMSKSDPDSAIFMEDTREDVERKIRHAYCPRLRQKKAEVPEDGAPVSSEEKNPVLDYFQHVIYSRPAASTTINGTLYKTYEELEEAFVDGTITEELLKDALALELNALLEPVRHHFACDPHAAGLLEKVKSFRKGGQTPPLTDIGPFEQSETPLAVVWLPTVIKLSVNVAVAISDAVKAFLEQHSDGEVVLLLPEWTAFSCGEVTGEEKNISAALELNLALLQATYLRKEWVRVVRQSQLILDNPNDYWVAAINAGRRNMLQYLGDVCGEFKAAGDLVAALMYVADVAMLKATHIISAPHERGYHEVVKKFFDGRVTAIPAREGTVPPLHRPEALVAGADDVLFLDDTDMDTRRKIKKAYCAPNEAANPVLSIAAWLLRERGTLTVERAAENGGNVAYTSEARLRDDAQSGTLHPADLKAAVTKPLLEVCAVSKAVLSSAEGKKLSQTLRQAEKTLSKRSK
# [10] = molecular target: T4, Tyrosyl-tRNA synthetase, putative (Trypanosoma cruzi (strain CL Brener)); experiment: Trypanosoma cruzi tyrosyl tRNA synthetase (TcYRS) SOP; format: functional; conditions: 30 µM
# [11] = molecular target: Chromo domain-containing protein 1 (Saccharomyces cerevisiae (strain ATCC 204508 / S288c) (Baker's yeast)) (UniProt P32657); experiment: ScCHD-1 Enzyme Inhibition Assay; format: functional; conditions: 30 µM; also: in the data most compounds retested in dose-response had high values
# Chromo domain-containing protein 1 (Saccharomyces cerevisiae (strain ATCC 204508 / S288c) (Baker's yeast)), sequence (P32657 whole entry, the tested form may be a part): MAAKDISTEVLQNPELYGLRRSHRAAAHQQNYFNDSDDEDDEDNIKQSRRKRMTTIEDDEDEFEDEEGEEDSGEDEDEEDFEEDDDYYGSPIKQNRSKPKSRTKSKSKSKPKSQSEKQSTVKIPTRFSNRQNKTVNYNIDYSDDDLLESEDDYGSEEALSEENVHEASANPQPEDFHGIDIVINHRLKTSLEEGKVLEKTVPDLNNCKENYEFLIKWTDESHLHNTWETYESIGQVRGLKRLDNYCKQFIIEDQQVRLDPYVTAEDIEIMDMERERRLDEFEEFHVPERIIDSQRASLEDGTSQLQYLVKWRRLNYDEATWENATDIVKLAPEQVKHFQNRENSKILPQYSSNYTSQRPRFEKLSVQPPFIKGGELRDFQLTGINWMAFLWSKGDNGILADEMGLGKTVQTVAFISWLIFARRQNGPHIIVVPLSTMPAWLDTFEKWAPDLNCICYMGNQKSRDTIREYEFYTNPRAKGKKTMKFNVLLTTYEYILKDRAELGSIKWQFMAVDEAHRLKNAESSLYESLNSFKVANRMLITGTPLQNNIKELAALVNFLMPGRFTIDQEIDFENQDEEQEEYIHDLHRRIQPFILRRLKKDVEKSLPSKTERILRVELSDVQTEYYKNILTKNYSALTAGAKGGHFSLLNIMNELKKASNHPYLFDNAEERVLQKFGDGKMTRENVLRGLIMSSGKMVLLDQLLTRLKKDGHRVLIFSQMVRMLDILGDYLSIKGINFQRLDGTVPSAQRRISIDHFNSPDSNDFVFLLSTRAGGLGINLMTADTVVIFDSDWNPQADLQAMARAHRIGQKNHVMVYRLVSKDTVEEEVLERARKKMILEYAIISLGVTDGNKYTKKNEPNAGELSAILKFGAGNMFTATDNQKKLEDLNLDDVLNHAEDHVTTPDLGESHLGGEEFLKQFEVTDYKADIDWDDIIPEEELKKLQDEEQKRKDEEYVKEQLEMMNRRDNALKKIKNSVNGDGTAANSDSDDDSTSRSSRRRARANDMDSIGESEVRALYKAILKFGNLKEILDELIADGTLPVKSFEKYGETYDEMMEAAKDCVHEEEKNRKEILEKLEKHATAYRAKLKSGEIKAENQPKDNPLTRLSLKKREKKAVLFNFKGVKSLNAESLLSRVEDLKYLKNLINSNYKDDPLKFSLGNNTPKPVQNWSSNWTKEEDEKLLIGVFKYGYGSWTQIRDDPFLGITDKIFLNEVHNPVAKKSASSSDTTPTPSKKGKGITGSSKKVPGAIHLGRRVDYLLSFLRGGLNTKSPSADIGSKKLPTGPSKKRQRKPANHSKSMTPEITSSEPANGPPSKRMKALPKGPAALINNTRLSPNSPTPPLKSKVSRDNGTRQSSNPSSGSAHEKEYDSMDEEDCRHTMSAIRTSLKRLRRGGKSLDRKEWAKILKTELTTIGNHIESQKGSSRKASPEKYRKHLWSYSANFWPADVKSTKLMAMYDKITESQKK
# Protein translocase subunit SecA (Escherichia coli (strain K12)), sequence (P10408 whole entry): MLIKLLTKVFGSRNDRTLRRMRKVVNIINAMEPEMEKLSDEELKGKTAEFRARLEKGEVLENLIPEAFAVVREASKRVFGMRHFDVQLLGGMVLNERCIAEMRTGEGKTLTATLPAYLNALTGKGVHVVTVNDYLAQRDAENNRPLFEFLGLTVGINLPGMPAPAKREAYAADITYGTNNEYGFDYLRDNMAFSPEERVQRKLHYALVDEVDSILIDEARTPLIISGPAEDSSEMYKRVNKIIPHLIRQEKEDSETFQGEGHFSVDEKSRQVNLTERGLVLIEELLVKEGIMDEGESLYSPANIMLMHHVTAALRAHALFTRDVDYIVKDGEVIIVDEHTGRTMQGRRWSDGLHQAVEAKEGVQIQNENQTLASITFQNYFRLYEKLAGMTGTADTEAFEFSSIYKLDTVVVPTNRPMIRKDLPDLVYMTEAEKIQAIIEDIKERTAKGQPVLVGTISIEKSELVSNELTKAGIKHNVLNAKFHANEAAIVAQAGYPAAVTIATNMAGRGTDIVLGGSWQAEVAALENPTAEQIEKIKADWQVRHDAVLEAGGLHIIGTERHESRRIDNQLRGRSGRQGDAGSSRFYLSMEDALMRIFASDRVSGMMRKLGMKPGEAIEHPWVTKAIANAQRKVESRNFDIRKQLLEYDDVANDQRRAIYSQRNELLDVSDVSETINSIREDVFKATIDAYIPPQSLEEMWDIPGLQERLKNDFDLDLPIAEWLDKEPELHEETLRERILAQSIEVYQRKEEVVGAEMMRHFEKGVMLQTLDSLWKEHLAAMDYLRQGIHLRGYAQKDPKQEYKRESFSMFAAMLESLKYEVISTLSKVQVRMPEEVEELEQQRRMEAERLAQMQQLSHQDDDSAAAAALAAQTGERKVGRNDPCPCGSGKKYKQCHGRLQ
Structure (SMILES),Percent Effect [1] [%],Percent Effect [2] [%],Percent Effect [3] [%],Percent Effect [4] [%],Percent Effect [5] [%],Percent Effect [6] [%],Percent Effect [7] [%],Percent Effect [8] [%],Percent Effect [9] [%],Percent Effect [10] [%],Percent Effect [11] [%]
COCC(O)CN(C)C(=O)NC1CCN(Cc2ccccn2)CC1 (configuration not stated),-2.64,28.6,-7.26,1.62,4.31,-2.85,15.4,7.67,5.83,24.4,-8.51
OC1(CN2CCCC2)CCCN(Cc2ccc(F)cc2Cl)C1 (configuration not stated),-2.56,0,-4.18,-3.78,-7.5,3.12,12,5.3,3.83,11.1,-3.94
Cc1nn(CC(C)C)c(N(C)C)c1CNCc1cccc2c1OCO2,3.79,13.5,-13.1,-3.94,-8.02,-12,16.9,13.9,7.39,11.1,-4.83
OC1CCN(Cc2cc3c(cc2Br)OCCO3)CC1,-3.08,4.17,1.37,-5.64,-7.68,4.42,0.526,-3.8,1.05,2.56,-1.21
CCC(=O)Nc1nnc(CCOc2cccc(OC)c2)s1,-4.51,-6.67,42.3,1.2,-3.54,-4.4,9.43,7.09,0,-7.69,-2
Cc1nc2n(n1)CC(NCc1cc(Cl)c3c(c1)OCCCO3)CC2 (configuration not stated),-6.19,15.8,-7.14,11.4,5.51,-1.44,6.01,6.53,6.4,25.9,-3.53
Cc1nc(C)n(C2CCCN(C(=O)c3ccc4c(c3)COC4)C2)n1 (configuration not stated),-2.83,13.5,-5.96,7.05,7.15,2.4,-4.67,6.78,2.97,11,0.576
CCc1nnsc1C(=O)NC1CCN(c2ccccn2)CC1,-1.79,18.9,1.62,8.18,5.38,21.1,15,15.5,3.23,16.1,-7.21
O=C(COc1cccc(Br)c1)N1CCOCC1c1ncon1 (configuration not stated),-1.32,-2.7,-2.58,-3.06,6.13,1.6,1.44,-26.1,1.48,-1.24,-4.52
Cc1nn(C)c(N(C)C)c1CNCc1ccccc1Cn1cncn1,-6.25,6.33,-0.0601,1.64,-1.33,0.215,6.52,3.54,3.12,-5.06,-11.2
CC(C)c1ncncc1C(=O)N1CCN(Cc2cscn2)CC1,-12.5,13.5,-16,21.4,10.7,2.03,5.03,5.44,6.93,23.2,-8.1
O=C(c1ccc(Cl)o1)N1CCCC(c2cc(C(F)(F)F)[nH]n2)C1 (configuration not stated),-4.11,7.89,8.92,-5.86,-4.95,-0.719,2.45,29.4,3.45,3.7,-2.91
CCC(CO)N(Cc1ccccn1)C(=O)c1ccc2c(c1)CCO2 (configuration not stated),-5.75,10.7,-10.8,36.5,7.89,15.6,13.4,12.5,0.546,16.1,-5.21
CC(C)NC(=O)N1CC[C@@H]2CN(Cc3cccc(Cl)c3)S(=O)(=O)[C@@H]2CC1,-0.309,8,9.12,-2.2,-7.34,-59.3,13.5,35.6,0,10,-7.22
COc1cccc(OCc2cc(C(=O)NC[C@H]3CCCN3)n[nH]2)c1,-3.48,15.3,-5.03,30.2,3.4,15.4,7.19,-6.81,1.05,12.8,-5.02
O=C(c1cscn1)N1CC[C@]2(C[C@@H](OCCN3CCCC3)CO2)C1,-1.81,13.3,1.02,-2.21,-2.95,-0.699,11.4,7.58,5.32,14.1,-0.0589
c1ccc(-c2noc(CNC3CCc4ncnn4C3)n2)nc1 (configuration not stated),-2.18,-5.41,-0.412,1.92,-4.74,1.66,-5.57,6.37,2.97,1.22,-1.02
OC1(Cn2ccc3ncccc32)CCN(Cc2ccccn2)CC1,-3.91,6.76,8.71,-8.37,-10.3,-5.34,13.7,34.1,-3.23,-9.09,-14.5
CN(Cc1cccc(F)c1)S(=O)(=O)N1CCOCC1,-1.93,7.89,1.93,-0.448,-0.876,-1.18,24.4,9.7,2.13,13,-6.29
CC(C)Cc1noc(CN2CCCC(Cn3cncn3)C2)n1 (configuration not stated),-4.29,16.2,-4.96,16.6,3.25,2.03,7,13.5,11.9,28.1,-7.85
NC(=O)C1CCN(c2nc3nccc(-c4ccccn4)c3c(=O)[nH]2)CC1,-4.8,18.4,0.528,-4.82,0.0974,-2.37,22,2.93,8.51,23.4,7.17
O=C(N1CCCC1)N1CCO[C@H]2[C@@H](Oc3ccccn3)CC[C@@H]21,0.00913,2.67,13.9,-0.922,-4.92,4.43,-1.85,12.7,4.25,3.85,1.67

# From ChEMBL document CHEMBL3988442, “University of Dundee, Small-Polar-MMV Screening Library” (2021)
